Measured values published in the supplement of paper PMC12350171.
Counter-ions that a name gives are not always drawn. Values without a mark were called inactive.

These compounds were tested on Yersinia pseudotuberculosis (assay: growth AUC normalised to DMSO control (fraction of control); higher = less growth inhibition, active = hit call of the paper). Settings: 20 µM.
How it was run: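 Three biological replicates were carried out, with OD578 read hourly for 24 h. Before inoculation at a starting OD578 of 0.01, pathogens were passaged anaerobically twice; plates were pre-reduced mGAM containing 20 μM compound and 1% DMSO, sealed with breathable membranes, and the Haemophilus parainfluenzae medium carried added hemin and NAD. Area under each growth curve was calculated by the trapezoidal rule up to the exponential-to-stationary transition and normalised to DMSO controls on the same plate.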
With `CCN(CC)C(=O)N1CCN(C)CC1` [Diethylcarbamazine citrate] the “growth AUC normalised to DMSO control” value was 0.998.
`C[C@@H]1[C@H](O)[C@@H](C)/C=C/C=C/C=C/C=C/C=C/C=C/C=C/[C@H](O[C@@H]2O[C@H](C)[C@@H](O)[C@H](N)[C@@H]2O)C[C@@H]2O[C@](O)(C[C@@H](O)C[C@@H](O)[C@H](O)CC[C@@H](O)C[C@@H](O)CC(=O)O[C@H]1C)C[C@H](O)[C@H]2C(=O)O` [Amphotericin B] was tested, and the “growth AUC normalised to DMSO control” value was 1.02.
In the case of `Cn1c(=O)c2c(ncn2CC(=O)O)n(C)c1=O` [Acefylline], the “growth AUC normalised to DMSO control” value is reported as 0.987.
In the case of `Cc1ccccc1C(OCCN(C)C)c1ccccc1` (stereo unspecified) [Orphenadrine hydrochloride], the “growth AUC normalised to DMSO control” value is reported as 0.992.
In the case of `O=C(Nc1ccc([N+](=O)[O-])cc1Cl)c1cc(Cl)ccc1O` [Niclosamide], the “growth AUC normalised to DMSO control” value is reported as 0.843 (active).
With `COc1ccc(OC)c(C(O)CNC(=O)CN)c1` (stereo unspecified) [Midodrine hydrochloride] the “growth AUC normalised to DMSO control” value was 1.02.

What follows are compounds tested on P. vulgatus RND KO (assay: growth AUC normalised to DMSO control (median) (fraction of control); higher = less growth inhibition, active = hit call of the paper). Settings: 20 µM.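 Also: active when median AUC fell below 0.1.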
How it was run: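 Strains were passaged twice overnight without oxygen, then grown in mGAM in 96-well plates with each approved-drug library compound at 20 μM and 1% DMSO, starting at OD578 0.01. OD578 was read hourly for 24 h inside an anaerobic incubator. Curves were truncated at entry into stationary phase, and the trapezoidal-rule area under the curve was normalised to same-plate vehicle wells. The value is the median across three biological replicates.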
`Cc1cc2c(cc1S(N)(=O)=O)S(=O)(=O)CCC2` [Meticrane] was tested, and the “growth AUC normalised to DMSO control” value was 1.03.
`CCCC(CCC)C(=O)O` [Valproic acid] was tested, and the “growth AUC normalised to DMSO control” value was 1.06.
With `CNCCC(Oc1ccc(C(F)(F)F)cc1)c1ccccc1` (stereo unspecified) [Fluoxetine hydrochloride] the “growth AUC normalised to DMSO control” value was 0.991.
In the case of `Cc1nnc(SCC2=C(C(=O)O)N3C(=O)[C@@H](NC(=O)Cn4cnnn4)[C@H]3SC2)s1` [Cefazolin sodium salt], the “growth AUC normalised to DMSO control” value is reported as 0.0126 (active).
`Clc1cc(Cl)c(OCC#CI)cc1Cl` [Haloprogin] was tested, and the “growth AUC normalised to DMSO control” value was 1.01.
In the case of `O=C(O)/C=C/c1ccc(Cn2ccnc2)cc1` [Ozagrel hydrochloride], the “growth AUC normalised to DMSO control” value is reported as 1.02.
`CC(=O)OCC(=O)NCCCOc1cccc(CN2CCCCC2)c1` [Roxatidine acetate hydrochloride] was tested, and the “growth AUC normalised to DMSO control” value was 0.996.
With `O=C(O)CNC(=O)C(CS)Cc1ccccc1` (stereo unspecified) [Thiorphan] the “growth AUC normalised to DMSO control” value was 0.993.
For `CCCCOC(=O)c1ccc(O)cc1` [Butylparaben], the “growth AUC normalised to DMSO control” value was 0.974.
In the case of `Cc1ccc(S(=O)(=O)NC(=O)NN2CCCCCC2)cc1` [Tolazamide], the “growth AUC normalised to DMSO control” value is reported as 1.01.
In the case of `COc1cc2nc(N3CCN(C(=O)C4COc5ccccc5O4)CC3)nc(N)c2cc1OC` (stereo unspecified) [Doxazosin mesylate], the “growth AUC normalised to DMSO control” value is reported as 0.949.
`CC(Oc1ccccc1)C(=O)N[C@@H]1C(=O)N2[C@@H]1SC(C)(C)[C@@H]2C(=O)O` (stereo partly specified) [Phenethicillin potassium salt] was tested, and the “growth AUC normalised to DMSO control” value was 0.0155 (active).
With `Nc1ccccc1S(N)(=O)=O` [o-Sulfanilamide] the “growth AUC normalised to DMSO control” value was 1.01.
`COc1ccc2[nH]c([S+]([O-])Cc3ncc(C)c(OC)c3C)nc2c1` (stereo unspecified) [Omeprazole] was tested, and the “growth AUC normalised to DMSO control” value was 1.02.
With `CC(=O)Oc1ccccc1C(=O)Oc1ccccc1C(=O)O` [Acetylsalicylsalicylic acid] the “growth AUC normalised to DMSO control” value was 0.998.
With `NCCCC(O)(P(=O)(O)O)P(=O)(O)O` [Alendronate sodium] the “growth AUC normalised to DMSO control” value was 1.05.
`O=C1Nc2ccc(Cl)cc2[C@@](C#CC2CC2)(C(F)(F)F)O1` [Efavirenz] was tested, and the “growth AUC normalised to DMSO control” value was 0.715.
With `CC(=O)O[C@]1(C(C)=O)CC[C@H]2[C@@H]3C=C(Cl)C4=CC(=O)[C@@H]5C[C@@H]5[C@]4(C)[C@H]3CC[C@@]21C` [Cyproterone acetate] the “growth AUC normalised to DMSO control” value was 0.896.
In the case of `COc1ccc(C(=O)NCc2ccc(OCCN(C)C)cc2)cc1OC` [Itopride], the “growth AUC normalised to DMSO control” value is reported as 1.02.
For `O=C(c1ccc(F)cc1)C1CCN(CCn2c(=O)[nH]c3ccccc3c2=O)CC1` [Ketanserin tartrate hydrate], the “growth AUC normalised to DMSO control” value was 1.03.
`C[C@]12C[C@H](O)[C@H]3[C@@H](CCC4=CC(=O)CC[C@@]43C)[C@@H]1CC[C@@H]2C(=O)CO` [Corticosterone] was tested, and the “growth AUC normalised to DMSO control” value was 1.
In the case of `C[N+](C)(CCOc1ccccc1)Cc1ccccc1.O=C([O-])c1cc2ccccc2cc1O` [Bephenium hydroxynaphthoate], the “growth AUC normalised to DMSO control” value is reported as 0.998.
`Cc1cnc(C(=O)O)c[n+]1[O-]` [Acipimox] was tested, and the “growth AUC normalised to DMSO control” value was 1.
With `COc1ccc2c(c1)c(CC(=O)OCC(=O)O)c(C)n2C(=O)c1ccc(Cl)cc1` [Acemetacin] the “growth AUC normalised to DMSO control” value was 0.855.
`CN(C)CCC[C@@]1(c2ccc(F)cc2)OCc2cc(C#N)ccc21` [Escitalopram oxalate] was tested, and the “growth AUC normalised to DMSO control” value was 1.01.
For `CNCCCC12CCC(c3ccccc31)c1ccccc12` [Maprotiline hydrochloride], the “growth AUC normalised to DMSO control” value was 0.947.
With `CCN(CC)CCOC(=O)C1(C2CCCCC2)CCCCC1` [Dicyclomine hydrochloride] the “growth AUC normalised to DMSO control” value was 1.
In the case of `CNCC(O)c1ccc(OC(=O)C(C)(C)C)c(OC(=O)C(C)(C)C)c1` (stereo unspecified) [Dipivefrin hydrochloride], the “growth AUC normalised to DMSO control” value is reported as 1.02.
With `Cc1ncc([N+](=O)[O-])n1CC(C)O` (stereo unspecified) [Secnidazole] the “growth AUC normalised to DMSO control” value was 0.0215 (active).
For `COc1cc(OC)c(C(=O)CCCN2CCCC2)c(OC)c1` [Buflomedil hydrochloride], the “growth AUC normalised to DMSO control” value was 0.997.
In the case of `Cc1cc(NC(=O)C2=C(O)c3ccccc3S(=O)(=O)N2C)no1` [Isoxicam], the “growth AUC normalised to DMSO control” value is reported as 0.979.
In the case of `CCN(CC)CCNC(=O)c1cc(Br)c(N)cc1OC` [Bromopride], the “growth AUC normalised to DMSO control” value is reported as 1.
For `NCCCC[C@H](N[C@@H](CCc1ccccc1)C(=O)O)C(=O)N1CCC[C@H]1C(=O)O` [Lisinopril], the “growth AUC normalised to DMSO control” value was 1.05.
`COCCCC/C(=N\OCCN)c1ccc(C(F)(F)F)cc1` [Fluvoxamine maleate] was tested, and the “growth AUC normalised to DMSO control” value was 0.968.
With `CCN(CC)C(=O)N1CCN(C)CC1` [Diethylcarbamazine citrate] the “growth AUC normalised to DMSO control” value was 0.995.
In the case of `C[C@@H]1[C@H](O)[C@@H](C)/C=C/C=C/C=C/C=C/C=C/C=C/C=C/[C@H](O[C@@H]2O[C@H](C)[C@@H](O)[C@H](N)[C@@H]2O)C[C@@H]2O[C@](O)(C[C@@H](O)C[C@@H](O)[C@H](O)CC[C@@H](O)C[C@@H](O)CC(=O)O[C@H]1C)C[C@H](O)[C@H]2C(=O)O` [Amphotericin B], the “growth AUC normalised to DMSO control” value is reported as 1.04.
`Cn1c(=O)c2c(ncn2CC(=O)O)n(C)c1=O` [Acefylline] was tested, and the “growth AUC normalised to DMSO control” value was 0.987.
In the case of `Cc1ccccc1C(OCCN(C)C)c1ccccc1` (stereo unspecified) [Orphenadrine hydrochloride], the “growth AUC normalised to DMSO control” value is reported as 1.01.
For `O=C(Nc1ccc([N+](=O)[O-])cc1Cl)c1cc(Cl)ccc1O` [Niclosamide], the “growth AUC normalised to DMSO control” value was 0.0144 (active).
In the case of `COc1ccc(OC)c(C(O)CNC(=O)CN)c1` (stereo unspecified) [Midodrine hydrochloride], the “growth AUC normalised to DMSO control” value is reported as 1.02.
